Assay results taken from PubChem BioAssay AID1159580 (chemical genetic matrix, 2015).
Values joined by “and” are separate entries in the source; they are usually repeats but may differ in a detail not shown here. Identical values can stand only once. The campaign covered roughly 5,500 compounds. About 2,000 (36%) were called active. About 18% were inconclusive and are not listed. No stated cut-off is given here; in the data, active means normalized growth mostly below about 0.91 (no sharp cut-off); inconclusive means no clear call, values can overlap the other calls; inactive means mostly above about 0.92. The list shows a part of the results.

Assay: chemical genetic growth profiling, strain panel (AID 1159580);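 further: tested at 20 µM; growth read once vehicle control cultures reached saturation at 30 °C; 1 = growth at the plate median or of vehicle wells; lower values mean less growth of the strain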
Conditions: S. cerevisiae deletion strains, growth OD

Measured: normalized growth

C[C@]12CCC(=O)C=C1CCC1C2[C@@H](O)C[C@@]2(C)C1CC[C@]2(O)C(=O)CO (stereo partly drawn)
inactive: locus YAL013W, strain DEP1, active compounds read low 1.02 | locus YAL021C, strain ccr4, active compounds read low 0.984 | locus YAL026C, strain drs2, active compounds read low 0.994 | locus YAL030W, strain snc1, active compounds read low 1.01 | locus YBL061C, strain skt5, active compounds read low 0.987 | locus YBR009C, strain hhf1, active compounds read low 1 | locus YBR021W, strain FUR4, active compounds read low 1.01 | locus YBR023C, strain chs3, active compounds read low 0.979 | locus YBR171W, strain sec66, active compounds read low 0.975 | locus YBR229C, strain ROT2, active compounds read low 1.02 | locus YBR231C, strain swc5, active compounds read low 1 | locus YBR279W, strain paf1, active compounds read low 0.98 | locus YCL011C, strain gbp2, active compounds read low 0.979 | locus YCL016C, strain dcc1, active compounds read low 0.971 | locus YCL029C, strain bik1, active compounds read low 0.995 | locus YCL069W, strain vba3, active compounds read low 1 | locus YCR088W, strain abp1, active compounds read low 0.993 | locus YDL005C, strain med2, active compounds read low 0.99 | locus YDL035C, strain GPR1, active compounds read low 1.02 | locus YDL040C, strain nat1, active compounds read low 1.01 | locus YDL074C, strain BRE1, active compounds read low 1.02 | locus YDL101C, strain DUN1, active compounds read low 1.02 | locus YDL185W, strain tfp1, active compounds read low 1 | locus YDL192W, strain arf1, active compounds read low 0.99 | locus YDR001C, strain nth1, active compounds read low 1 | locus YDR069C, strain doa4, active compounds read low 0.993 | locus YDR101C, strain arx1, active compounds read low 0.974 | locus YDR137W, strain rgp1, active compounds read low 1.01 | locus YDR159W, strain sac3, active compounds read low 0.948 | locus YDR162C, strain NBP2, active compounds read low 1.02 | locus YDR195W, strain ref2 0.974 | locus YDR297W, strain sur2, active compounds read low 1 | locus YDR318W, strain mcm21, active compounds read low 1 | locus YDR334W, strain swr1, active compounds read low 0.981 | locus YDR335W, strain msn5, active compounds read low 0.987 | locus YDR388W, active compounds read low 0.991 | locus YDR392W, strain spt3, active compounds read low 0.899 | locus YDR502C, strain sam2, active compounds read low 1.01 | locus YEL003W, strain gim4, active compounds read low 1.01 | locus YEL037C, strain rad23, active compounds read low 1 | locus YEL061C, strain CIN8 (second series), active compounds read low 0.991 | locus YEL061C, strain CIN8, active compounds read low 1.01 | locus YER015W, strain faa2, active compounds read low 0.996 | locus YER016W, strain bim1, active compounds read low 0.99 | locus YER110C, active compounds read low 0.989 | locus YER111C, strain swi4, active compounds read low 0.981 | locus YER155C, strain BEM2 (second series), active compounds read low 1.01 | locus YER155C, strain BEM2, active compounds read low 1.01 | locus YER167W, strain BCK2, active compounds read low 1.01 | locus YFR010W, strain ubp6, active compounds read low 1.01 | locus YGL078C, strain dbp3, active compounds read low 0.984 | locus YGL086W, strain mad1, active compounds read low 0.988 | locus YGL167C, strain pmr1, active compounds read low 0.987 | locus YGL173C, strain kem1, active compounds read low 0.975 | locus YGL227W, strain vid30, active compounds read low 0.981 | locus YGL240W, strain doc1, active compounds read low 0.971 | locus YGL248W, strain PDE1, active compounds read low 1.02 | locus YGL253W, strain hxk2, active compounds read low 0.99 | locus YGR078C, strain PAC10, active compounds read low 1.03 | locus YGR135W, strain pre9, active compounds read low 1.01 | locus YGR229C, strain SMI1, active compounds read low 1.02 | locus YGR252W, strain gcn5, active compounds read low 1.02 | locus YHR013C, strain ard1, active compounds read low 0.969 | locus YHR027C, strain rpn1, active compounds read low 1.01 | locus YHR030C, strain SLT2, active compounds read low 1.01 and 0.975 | locus YHR079C, strain IRE1 (second series), active compounds read low 0.997 | locus YHR079C, strain IRE1, active compounds read low 0.99 | locus YHR094C, strain hxt1, active compounds read low 0.988 | locus YHR129C, strain ARP1, active compounds read low 1.02 | locus YHR142W, strain chs7, active compounds read low 0.999 | locus YHR200W, strain rpn10, active compounds read low 1.01 | locus YIL066C, strain RNR3, active compounds read low 1.02 | locus YIL073C, strain SPO22, active compounds read low 1.02 | locus YIL125W, strain kgd1, active compounds read low 0.997 | locus YIR030C, strain dcg1, active compounds read low 0.994 | locus YJL092W, strain hpr5, active compounds read low 0.995 | locus YJL095W, strain BCK1 (second series), active compounds read low 1 | locus YJL095W, strain BCK1, active compounds read low 1.04 and 0.981 | locus YJL115W, strain asf1, active compounds read low 0.992 | locus YJL129C, strain trk1, active compounds read low 0.97 | locus YJL134W, strain LCB3, active compounds read low 1.01 | locus YJL154C, strain vps35, active compounds read low 0.991 | locus YJL164C, strain tpk1, active compounds read low 1 | locus YJL166W, strain qcr8, active compounds read low 1.02 | locus YJL168C, strain set2, active compounds read low 0.999 | locus YJL187C, strain SWE1 (second series), active compounds read low 1.02 | locus YJR043C, strain POL32, active compounds read low 1.03 | locus YJR066W, strain TOR1, active compounds read low 0.922
